# According to PubChem BioAssay (EPA / NIEHS):
# Calls of active or inactive are those of the source. How the source made its calls: active means hit-call score of the fitted dose curve at least 0.9, where 1 is the maximum; inactive means score below 0.9.
# Tests used:
# Details in all cases: mRNA level, 48 h; actives raise or lower the signal
# [1] = read-out: Ezrin (EZR), EZR (gene 7430); test: LTEA_HepaRG_EZR: Life Technologies and Expression Analysis (LTEA) Assay for Ezrin (EZR) using HepaRG (AID 2283491)
# How it was run: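 Read-out is EZR transcript level by qRT-PCR, normalized to three housekeeping genes and fitted bidirectionally against the DMSO control. Human HepaRG cells received test chemicals for 48 h at eight half-log concentrations up to 100 uM in 0.5% DMSO.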
# [2] = read-out: Cytochrome P450 3A7 (Homo sapiens) (UniProt P24462); test: LTEA_HepaRG_CYP3A7: Life Technologies and Expression Analysis (LTEA) Assay for CYP3A7 using HepaRG (AID 2283492)
# How it was run: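 Differentiated HepaRG cells in serum-free induction medium exposed 48 h in duplicate to 8-point half-log series from 100 uM top in 0.5% DMSO. CYP3A7 mRNA by qRT-PCR, normalized to ACTB/GAPDH/POLR2A, bidirectional fit versus DMSO.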
# CYP3A5 (gene 1577) = test: LTEA_HepaRG_CYP3A5: Life Technologies and Expression Analysis (LTEA) Assay for CYP3A5 using HepaRG (AID 2283493)
# How it was run: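 HepaRG plated 48 h, switched to serum-free induction medium, chemicals added 48 h (max 100 uM, half-log, 0.5% DMSO). RNA isolated; CYP3A5 by TaqMan qRT-PCR. Gain/loss vs DMSO.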
# [3] = read-out: Fatty Acid-Binding Protein 1 (FABP1), FABP1 (gene 2168); test: LTEA_HepaRG_FABP1: Life Technologies and Expression Analysis (LTEA) Assay for Fatty Acid-Binding Protein 1 (FABP1) using HepaRG (AID 2283494)
# How it was run: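 Differentiated human HepaRG cells exposed 48 h in serum-free induction medium to eight half-log concentrations up to 100 uM (0.5% DMSO), duplicate. FABP1 mRNA by qRT-PCR, normalised to ACTB, GAPDH, POLR2A; bidirectional fitting against DMSO.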
# [4] = read-out: Cytochrome P450 4A22 (Homo sapiens) (UniProt Q5TCH4); test: LTEA_HepaRG_CYP4A22: Life Technologies and Expression Analysis (LTEA) Assay for Cytochrome P450 4A22 (CYP4A22) using HepaRG (AID 2283495)
# How it was run: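 Differentiated HepaRG cells in serum-free induction medium exposed 48 h in duplicate to eight half-log concentrations up to 100 uM in 0.5% DMSO. CYP4A22 mRNA quantified by TaqMan qRT-PCR, normalized to ACTB, GAPDH and POLR2A; bidirectional fit versus DMSO.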
# [5] = read-out: Cytochrome P450 7A1 (Homo sapiens) (UniProt P22680); test: LTEA_HepaRG_CYP7A1: Life Technologies and Expression Analysis (LTEA) Assay for Cytochrome P450 7A1 (CYP7A1) using HepaRG (AID 2283496)
# How it was run: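 HepaRG cells plated 48 h, then switched to serum-free induction medium and exposed in duplicate for 48 h to 8-point half-log series from 100 uM in 0.5% DMSO. CYP7A1 mRNA by qRT-PCR (TaqMan), normalized to ACTB/GAPDH/POLR2A; bidirectional fit versus DMSO.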
# [6] = read-out: Glutathione S-Transferase (GSTA2), GSTA2 (gene 2939); test: LTEA_HepaRG_GSTA2: Life Technologies and Expression Analysis (LTEA) Assay for Glutathione S-Transferase (GSTA2) using HepaRG (AID 2283497)
# How it was run: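 Differentiated human HepaRG cells were exposed in duplicate for 48 h in serum-free induction medium, 8 points from 100 uM top in half-log steps, 0.5% DMSO. GSTA2 mRNA was measured by TaqMan qRT-PCR, normalized to ACTB, GAPDH and POLR2A; bidirectional fit versus DMSO.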
# [7] = read-out: Glutamate-cysteine ligase catalytic (GCLC), GCLC (gene 2729); test: LTEA_HepaRG_GCLC: Life Technologies and Expression Analysis (LTEA) Assay for Glutamate-cysteine ligase catalytic (GCLC) using HepaRG (AID 2283498)
# How it was run: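 Differentiated HepaRG cells exposed 48 h in serum-free induction medium, eight-point half-log series topping at 100 uM in 0.5% DMSO, duplicates. GCLC mRNA by qRT-PCR normalized to ACTB, GAPDH and POLR2A, fitted bidirectionally versus DMSO.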
# [8] = read-out: Glutamate-cysteine ligase regulatory (GCLM), GCLM (gene 2730); test: LTEA_HepaRG_GCLM: Life Technologies and Expression Analysis (LTEA) Assay for Glutamate-cysteine ligase regulatory (GCLM) using HepaRG (AID 2283500)
# How it was run: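 Cells were plated, cultured 48 h, switched to serum-free induction medium, then dosed in duplicate for 48 h at eight half-log concentrations up to 100 uM. RNA was then profiled by qRT-PCR; gain or loss versus DMSO was fitted.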
# [9] = read-out: Glutathione S-transferase M3 (GSTM3), GSTM3 (gene 2947); test: LTEA_HepaRG_GSTM3: Life Technologies and Expression Analysis (LTEA) Assay for Glutathione S-transferase M3 (GSTM3) using HepaRG (AID 2283501)
# How it was run: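 Differentiated human HepaRG cells were exposed in duplicate for 48 h in serum-free induction medium, 8 points from 100 uM top in half-log steps, 0.5% DMSO. GSTM3 mRNA was measured by TaqMan qRT-PCR, normalized to ACTB, GAPDH and POLR2A; bidirectional fit versus DMSO.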
# [10] = read-out: Heat shock 70 kDa protein 1 (HSPA1A), gene 3303; test: LTEA_HepaRG_HSPA1A: Life Technologies and Expression Analysis (LTEA) Assay for Heat shock 70 kDa protein 1 (HSPA1A) using HepaRG (AID 2283502)
# How it was run: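 Readout is HSPA1A transcript level by microfluidic qRT-PCR, normalized to three housekeeping genes and analysed for gain or loss of signal relative to 0.5% DMSO. Human HepaRG cultures received test chemicals for 48 h at up to 100 uM.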
# [11] = read-out: 3-Hydroxy-3-Methylglutaryl-CoA Synthase 2 (HMGCS2), HMGCS2 (gene 3158); test: LTEA_HepaRG_HMGCS2: Life Technologies and Expression Analysis (LTEA) Assay for 3-Hydroxy-3-Methylglutaryl-CoA Synthase 2 (HMGCS2) using HepaRG (AID 2283504)
# How it was run: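 Human HepaRG cells in serum-free induction medium were exposed in duplicate for 48 h to 8-point half-log series from 100 uM top in 0.5% DMSO. HMGCS2 mRNA measured by TaqMan qRT-PCR, normalised to ACTB, GAPDH, POLR2A; bidirectional fit versus DMSO.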
# HGF (gene 3082) = test: LTEA_HepaRG_HGF: Life Technologies and Expression Analysis (LTEA) Assay for Hepatocyte Growth Facto (HGF) using HepaRG (AID 2283505)
# How it was run: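 Differentiated HepaRG cells in serum-free induction medium exposed 48 h in duplicate, 8 half-log concentrations from 100 uM in 0.5% DMSO. HGF mRNA by qRT-PCR, normalised to ACTB, GAPDH, POLR2A; bidirectional fitting.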
# [12] = read-out: Insulin Like Growth Factor 1 (IGF1), IGF1 (gene 3479); test: LTEA_HepaRG_IGF1: Life Technologies and Expression Analysis (LTEA) Assay for Insulin Like Growth Factor 1 (IGF1) using HepaRG (AID 2283506)
# How it was run: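 HepaRG, plated 48 h, then switched to serum-free induction media; test chemical 8-pt half-log from 100 uM (0.5% DMSO), duplicate, 48 h. Lysis in RLT, TaqMan qRT-PCR, norm. ACTB/GAPDH/POLR2A. Bidirectional fit vs DMSO.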
# [13] = read-out: Intercellular Adhesion Molecule 1 (ICAM1), ICAM1 (gene 3383); test: LTEA_HepaRG_ICAM1: Life Technologies and Expression Analysis (LTEA) Assay for Intercellular Adhesion Molecule 1 (ICAM1) using HepaRG (AID 2283507)
# How it was run: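 Differentiated human HepaRG cells in serum-free induction medium exposed 48 h in duplicate to 8 half-log concentrations (top 100 uM, 0.5% DMSO). ICAM1 mRNA quantified by TaqMan qRT-PCR, normalized to ACTB, GAPDH and POLR2A; bidirectional fitting versus DMSO.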
# [14] = read-out: Insulin-like growth factor-binding protein 1 (IGFBP1), IGFBP1 (gene 3484); test: LTEA_HepaRG_IGFBP1: Life Technologies and Expression Analysis (LTEA) Assay for Insulin-like growth factor-binding protein 1 (IGFBP1) using HepaRG (AID 2283508)
# How it was run: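 HepaRG cells, plated 48 h then switched to serum-free induction medium, exposed in duplicate for 48 h to 8-point half-log series from 100 uM in 0.5% DMSO. mRNA measured by qRT-PCR, normalized to ACTB/GAPDH/POLR2A; bidirectional fit versus DMSO.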
# [15] = read-out: Interleukin 6 (IL6), IL6 (gene 3569); test: LTEA_HepaRG_IL6: Life Technologies and Expression Analysis (LTEA) Assay for Interleukin 6 (IL6) using HepaRG (AID 2283509)
# How it was run: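 HepaRG cells exposed in duplicate for 48 h to eight half-log concentrations, top 100 uM, in 0.5% DMSO serum-free induction medium. mRNA measured by qRT-PCR, normalized to ACTB, GAPDH and POLR2A. Bidirectional fit versus DMSO.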
# [16] = read-out: Interleukin 6 Receptor (IL6R), IL6R (gene 3570); test: LTEA_HepaRG_IL6R: Life Technologies and Expression Analysis (LTEA) Assay for Interleukin 6 Receptor (IL6R) using HepaRG (AID 2283510)
# How it was run: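 Readout is IL6R transcript level by TaqMan qRT-PCR, normalized to three housekeeping genes and fitted bidirectionally against 0.5% DMSO controls. Human HepaRG cells received chemicals for 48 h in serum-free induction medium, highest concentration 100 uM.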
# [17] = read-out: growth arrest and DNA damage 45 (GADD45G), GADD45G (gene 10912); test: LTEA_HepaRG_GADD45G: Life Technologies and Expression Analysis (LTEA) Assay for growth arrest and DNA damage 45 (GADD45G) using HepaRG (AID 2283499)
# How it was run: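 Differentiated human HepaRG cells, 48 h post-plating, exposed 48 h in serum-free induction medium to 8 half-log concentrations (top 100 uM, 0.5% DMSO) in duplicate. GADD45G mRNA measured by Fluidigm TaqMan qRT-PCR, normalized to ACTB, GAPDH, POLR2A; bidirectional fit versus DMSO.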
# [18] = read-out: Hypoxia-inducible factor 1-alpha (Homo sapiens) (UniProt Q16665); test: LTEA_HepaRG_HIF1A: Life Technologies and Expression Analysis (LTEA) Assay for Hypoxia-inducible factor 1 (HIF1A) Trancription factor using HepaRG (AID 2283503)
# How it was run: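 Differentiated HepaRG cells in serum-free induction medium exposed 48 h, in duplicate, to 8-point half-log series from 100 uM in 0.5% DMSO. HIF1A mRNA measured by TaqMan qRT-PCR, normalized to ACTB/GAPDH/POLR2A, fitted bidirectionally versus DMSO.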
# Chain of Cytochrome P450 3A7 (Homo sapiens) (P24462 whole entry, looked up): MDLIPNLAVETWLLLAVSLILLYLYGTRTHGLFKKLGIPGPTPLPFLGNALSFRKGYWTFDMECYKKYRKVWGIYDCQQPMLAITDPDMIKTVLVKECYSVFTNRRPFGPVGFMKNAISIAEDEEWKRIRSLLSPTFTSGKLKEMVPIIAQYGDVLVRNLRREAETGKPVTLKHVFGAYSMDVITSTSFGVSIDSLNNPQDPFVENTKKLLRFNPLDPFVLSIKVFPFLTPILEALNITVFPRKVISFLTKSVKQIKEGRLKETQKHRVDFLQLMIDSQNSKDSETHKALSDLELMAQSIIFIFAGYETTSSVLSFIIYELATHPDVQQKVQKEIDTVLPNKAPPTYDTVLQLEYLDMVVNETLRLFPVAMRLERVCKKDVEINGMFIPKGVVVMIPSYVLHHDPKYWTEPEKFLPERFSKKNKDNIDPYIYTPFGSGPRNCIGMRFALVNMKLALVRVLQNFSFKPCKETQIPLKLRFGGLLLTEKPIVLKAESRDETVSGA
# Chain of Hypoxia-inducible factor 1-alpha (Homo sapiens) (Q16665 whole entry, looked up): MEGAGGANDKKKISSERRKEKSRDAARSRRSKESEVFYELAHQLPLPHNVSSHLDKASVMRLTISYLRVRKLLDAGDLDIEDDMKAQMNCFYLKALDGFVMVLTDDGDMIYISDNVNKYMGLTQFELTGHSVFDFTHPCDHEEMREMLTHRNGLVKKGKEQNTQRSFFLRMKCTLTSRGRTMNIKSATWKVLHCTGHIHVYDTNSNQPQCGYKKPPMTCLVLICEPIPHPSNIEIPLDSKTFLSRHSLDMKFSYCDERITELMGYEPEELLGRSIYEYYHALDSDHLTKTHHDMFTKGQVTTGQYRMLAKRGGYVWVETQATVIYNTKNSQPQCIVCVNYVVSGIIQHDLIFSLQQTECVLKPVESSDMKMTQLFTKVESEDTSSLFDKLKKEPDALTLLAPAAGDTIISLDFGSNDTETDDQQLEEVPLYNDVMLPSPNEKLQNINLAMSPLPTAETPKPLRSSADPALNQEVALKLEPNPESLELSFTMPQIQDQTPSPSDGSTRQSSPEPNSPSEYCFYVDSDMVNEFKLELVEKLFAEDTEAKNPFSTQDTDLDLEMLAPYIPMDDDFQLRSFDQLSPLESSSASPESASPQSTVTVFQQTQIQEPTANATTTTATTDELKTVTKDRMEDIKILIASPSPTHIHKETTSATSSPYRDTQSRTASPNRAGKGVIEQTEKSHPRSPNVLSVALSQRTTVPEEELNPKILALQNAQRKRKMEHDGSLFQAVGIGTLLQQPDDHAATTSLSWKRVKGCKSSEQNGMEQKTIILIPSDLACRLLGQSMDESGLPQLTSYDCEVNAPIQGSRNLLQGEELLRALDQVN
smiles,measurement,setting,value
CC[C@H]1OC(=O)[C@H](C)[C@@H](O[C@H]2C[C@@](C)(OC)[C@@H](O)[C@H](C)O2)[C@H](C)[C@@H](O[C@@H]2O[C@H](C)C[C@H](N(C)C)[C@H]2O)[C@](C)(O)C[C@@H](C)C(=O)[C@H](C)[C@@H](O)[C@]1(C)O,outcome,[1],inactive
same,AC50,[2],13.9 µM (active)
same,outcome,CYP3A5 (gene 1577),inactive
same,outcome,[3],inactive
same,outcome,[4],inactive
same,outcome,[5],inactive
same,outcome,[6],inactive
same,outcome,[7],inactive
same,outcome,[8],inactive
same,outcome,[9],inactive
same,outcome,[10],inactive
same,outcome,[11],inactive
same,outcome,HGF (gene 3082),inactive
same,outcome,[12],inactive
same,outcome,[13],inactive
same,outcome,[14],inactive
same,outcome,[15],inactive
same,outcome,[16],inactive
O=C(O)c1cccc(N(Cc2cccnc2)c2ccc(OC(F)F)c(OC(F)F)c2)c1,outcome,[1],inactive
same,outcome,[2],inactive
same,outcome,CYP3A5 (gene 1577),inactive
same,AC50,[3],87 µM (active)
same,outcome,[4],inactive
same,AC50,[5],4.48 µM (active)
same,outcome,[6],inactive
same,outcome,[7],inactive
same,outcome,[17],inactive
same,outcome,[8],inactive
same,outcome,[9],inactive
same,outcome,[10],inactive
same,outcome,[18],inactive
same,outcome,[11],inactive
same,outcome,HGF (gene 3082),inactive
same,outcome,[12],inactive
same,outcome,[13],inactive
same,outcome,[14],inactive
same,outcome,[15],inactive
same,outcome,[16],inactive
CCCCCCc1ccc(O)cc1O,outcome,[1],inactive
same,outcome,[2],inactive
same,outcome,CYP3A5 (gene 1577),inactive
same,outcome,[3],inactive
same,outcome,[4],inactive
same,outcome,[5],inactive
same,outcome,[6],inactive
same,outcome,[7],inactive
same,outcome,[17],inactive
same,outcome,[9],inactive
same,outcome,[10],inactive
same,outcome,[18],inactive
same,outcome,[11],inactive
same,outcome,HGF (gene 3082),inactive
same,outcome,[12],inactive
same,outcome,[13],inactive
same,outcome,[14],inactive
same,outcome,[16],inactive
